High-throughput results as filed in PubChem BioAssay.
Shown are actives, neighbours in structure and some others; about 2.3% of the full set was active somewhere.
uPA generation = cell surface uPA generation inhibition | cell surface uPA generation assay, qHTS | Potency, µM (titrated, usually from 38.3 µM), hits mostly inhibitors | 0.31% of 330,000 active | AID 540303; active = well fitted inhibition curve with a large enough effect; inconclusive = small, poorly fitted or top-dose-only effect; inactive = no such curve, though single readings can be large or run the other way; tested in mouse RAW 264.7 cells; also: nearly all actives have a fitted effect of over 55% in size
Abeta yeast res = A-beta toxicity reversal in yeast | yeast expressing A-beta42, growth rescue, OD600, 48 h; response scale: 0% DMSO, 100% iron-clioquinol control | Potency, µM (highest dose often 46.1 µM), usual class: activators | 0.063% of 410,000 active; also: nearly all actives have a fitted effect of over 55% in size
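Yeast A-beta toxicity model in growth medium with pinned compounds, 48 h at 30 C; growth read as absorbance at 600 nm. Normalized to FeCl3/clioquinol equimolar mix (positive) and DMSO (negative).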
FUS yeast rescue = rescues growth of FUS-expressing yeast; S. cerevisiae FUS-expressing, growth rescue, OD600, 24 h; 0.24% of 390,000 active; AID 1347120; Potency, µM (highest dose often 76.6 µM), usual class: activators; also: nearly all actives have a fitted effect of over 55% in size
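S. cerevisiae expressing FUS from galactose induction served as the toxicity model. Growth after 24hr at 30C, read as absorbance at 600 nm, indicates suppression of toxicity; compounds dosed at several concentrations.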
BCR signal inh = blocks chronic active B-cell receptor signaling; Potency, µM (top dose mostly 46.1 µM), actives largely listed as inhibitors; ABC-DLBCL IkBa-CBG/CBR reporter, luminescence ratio, 4 h; 0.05% of 340,000 active; active = well fitted inhibition curve with a large enough effect in the signal ratio, with a control signal flat, not every such curve was filed as active; inconclusive = small, poorly fitted or top-dose-only effect, or effect the other way, or a change in a side signal; the % refers to the signal ratio
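Cell line TMD8 (human ABC DLBCL), stably expressing tet-inducible CBG68-IkBa fusion and CBR; IMDM/0.5% FBS; cpd up to 46 uM; dox induction, 4 h, 37C/5% CO2; dual luminescence; green/red ratio; MG132 control.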
TDP-43 yeast inh = rescues yeast growth from TDP-43 toxicity; Potency, µM (doses to about 46.1 µM), most hits filed as activators; AID 652104; 1.8% of 410,000 active; TDP-43 expressing yeast growth rescue, BacTiter-Glo, 24 h; also: nearly all actives have a fitted effect of over 50% in size
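Galactose-induced TDP-43 yeast, OD600=0.02, compound pinned; 24 hr, 30 deg C; BacTiter-Glo luminescence for growth. Inhibitors of TDP-43 toxicity read as activators.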
aSyn rescue = alpha-synuclein toxicity inhibition in yeast | 0.14% of 370,000 active | AID 652106 | Yeast expressing alpha-synuclein, growth rescue, BacTiter-Glo, 24 h | Potency, µM (highest dose often 46.1 µM), usual class: activators; also: nearly all actives have a fitted effect of over 65% in size
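Readout is rescue of growth in alpha-synuclein-expressing yeast, so inhibitors of toxicity appear as activators. Growth after 24 hr at 30 deg C in galactose medium is quantified by luminescence.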
Large screens that a line does not name were inactive. Unless noted, calls follow the shape of the dose curve; as a rule, active = well fitted curve in the direction sought with a large enough effect; inconclusive = small, poorly fitted or top-dose-only effect, or another doubt; inactive = no such curve, though single readings can be large; an effect the other way counts as inactive or inconclusive.

CC(=O)Nc1ccc(NC(=O)C2CC(=O)Nc3ncnn32)cc1 (stereo unspecified)	none
CCOc1cccc(C2C(C#N)=C(N)Oc3cc(C)[nH]c(=O)c32)c1OCC (stereo unspecified)	BCR signal inh inconclusive
COc1ccc(C(=O)N2CCC(n3nnc4cc(F)ccc43)CC2)cc1OC	none
COc1ccc(C(=O)N/N=C(\C)CC(=O)Nc2ccc3c(c2)OCCO3)c(OC)c1	BCR signal inh inconclusive
Cc1noc(/C=C/c2nn(C)cc2Cl)c1[N+](=O)[O-]	uPA generation 4.47µM, BCR signal inh inconclusive, TDP-43 yeast inh 12.6µM
C=CCOc1ccc(/C=C2\N=C(C)OC2=O)cc1OC	none
COc1ccc(C)c2sc(N3CCN(C(=O)c4cccc(F)c4)CC3)nc12	none (no result: uPA generation, aSyn rescue)
COC(=O)/C=C1\OC(C2CC2)c2ccccc21 (stereo unspecified)	TDP-43 yeast inh 28µM (no result: uPA generation, BCR signal inh)
CN(C(=O)C1Cc2c(-c3ccc(Cl)cc3)ccnc2O1)c1ccccc1 (stereo unspecified)	TDP-43 yeast inh 22.4µM (no result: uPA generation, BCR signal inh)
Cc1ccc(NC(=O)N2CCCC(c3ccccc3)C2)cc1 (stereo unspecified)	TDP-43 yeast inh 17.8µM
CCc1ccc(S(=O)(=O)NCCc2csc(-c3cccnc3)n2)s1	Abeta yeast res inconclusive, TDP-43 yeast inh 12.6µM
O=C(N/N=C1\C2CN3CCN(C2)CC1(c1ccccc1)C3)Nc1ccccc1	none
CCN1C(=O)[C@H]2[C@@H](c3ccc(C)cc3)N3C(=O)N(c4cccc(Br)c4)C(=O)[C@@]3(Cc3ccccc3)[C@H]2C1=O	FUS yeast rescue 35.5µM, BCR signal inh inconclusive
CC(C)[C@H](COC=O)NC(=O)[C@H]1O[C@@H](n2ccc(N)nc2=O)[C@H](O)[C@@H]1O	none (no result: uPA generation, BCR signal inh)
Cc1cccc(NC(=S)N2CCCCC2)c1	Abeta yeast res inconclusive (no result: FUS yeast rescue)
COc1cc2ccccc2cc1C(=O)N1CCN(c2nc3c(F)cc(F)cc3s2)CC1	FUS yeast rescue inconclusive, TDP-43 yeast inh 15.8µM (no result: uPA generation, aSyn rescue)
O=C(NCCO)c1ccc2nc(-c3ccco3)c(-c3ccco3)nc2c1	none
O=C(NC(=S)N1CCN(c2ccc(Cl)cc2[N+](=O)[O-])CC1)c1cccs1	BCR signal inh inconclusive, TDP-43 yeast inh inconclusive, aSyn rescue inconclusive
Oc1ccccc1/C=N/NC(=S)NC1CC2C=CC1C2 (stereo unspecified)	Abeta yeast res 11µM, BCR signal inh inconclusive
CCOc1ccc(NC(=O)CC2C(=O)N(c3cccc(C)c3)C(=O)N2CCC2=CCCCC2)cc1 (stereo unspecified)	FUS yeast rescue 35µM (no result: uPA generation, BCR signal inh, aSyn rescue)
CCC(=O)N/N=C(\C)CC(=O)Nc1ccc(Cl)cc1	none
Cc1ccc(Nc2ncc(C(=O)NCCCN3CCN(C)CC3)c3ccccc23)cc1Cl	none (no result: TDP-43 yeast inh)
COc1cccc(/C=N/NC(=O)c2c(C)nc3ccc(Br)cn23)c1O	uPA generation 4.5µM, BCR signal inh inconclusive
COc1cc2ccccc2cc1C(=O)NC1CCCC1	BCR signal inh inconclusive, TDP-43 yeast inh 12.6µM
c1ccc2c(c1)OCC(c1csc3ncnc(N4CCCCC4)c13)O2 (stereo unspecified)	none
CCc1ccc2[nH]c(=O)c(C3C(C#N)=C(N)Oc4c3ccc3cccnc43)cc2c1 (stereo unspecified)	FUS yeast rescue 25.1µM
COC(=O)[C@]12C[C@H](CC(=O)NCCC(C)C)C(=O)N(Cc3ccc(Cl)cc3Cl)C1=C[C@H](C(C)C)O[C@@H]2C1CC1	none (no result: uPA generation, Abeta yeast res, BCR signal inh, TDP-43 yeast inh, aSyn rescue)
O=C(OCc1csc(Nc2ccccc2)n1)c1ccc(Cl)cc1	Abeta yeast res inconclusive, TDP-43 yeast inh 10µM
O=C(CCn1c(=O)c2cccn2c2cccnc21)N1CCN(c2ccc(F)cc2)CC1	TDP-43 yeast inh 13µM (no result: uPA generation, BCR signal inh, aSyn rescue)
O=c1[nH]c2ccc(Br)cc2c(-c2ccccc2)c1N1CCOCC1	none
Cc1ccc(-c2nnc3n2N=C(c2ccccc2)CS3)cc1	BCR signal inh inconclusive
CCCCn1c(N)c(-c2nc3ccccc3s2)c2c([N+](=O)[O-])nn(C)c(=O)c21	FUS yeast rescue 40µM (no result: uPA generation)
Cc1ccc2nc(/C(C#N)=C/c3ccc(-c4ccccc4C(=O)O)o3)[nH]c2c1	BCR signal inh inconclusive
O=c1oc2ccccc2n1CCCOc1ccccc1Cl	TDP-43 yeast inh 15.8µM (no result: uPA generation, BCR signal inh, aSyn rescue)
CCC1=NN(C(=O)c2ccccc2O)C(O)(c2ccccc2)C1 (stereo unspecified)	uPA generation 11.2µM, BCR signal inh inconclusive
Cc1cccc(NC(=O)COc2ccc(-c3nn(C)c(=O)c4ccccc34)cc2)c1	FUS yeast rescue inconclusive, TDP-43 yeast inh 35.5µM
COc1cc2ccccc2cc1C(=O)NC1CCCCC1	none
O=C(CSC1=NCCS1)Nc1ccc(S(=O)(=O)NC2CCCCC2)cc1	FUS yeast rescue 39.8µM (no result: uPA generation)
Cc1cccc(/C=C/c2onc(C)c2[N+](=O)[O-])n1	TDP-43 yeast inh 12.6µM, aSyn rescue inconclusive (no result: BCR signal inh)
Clc1ccc(-c2nc(CSc3ccccn3)cs2)cc1	none (no result: uPA generation, BCR signal inh)
Brc1c(CSc2nc3ccccc3o2)nc2ncccn12	TDP-43 yeast inh 12.6µM
O=C(OCCn1c(=S)sc2ccccc21)c1ccccc1	TDP-43 yeast inh 11.2µM (no result: FUS yeast rescue, BCR signal inh)
CC(OC(=O)c1ccccn1)C(=O)Nc1ccc2c(c1)OCCO2 (stereo unspecified)	none
C[C@H](NC(=O)[C@H](Cc1ccccc1)n1c(=O)[nH]c2ccccc2c1=O)C(=O)N1CCC(C(=O)O)CC1	uPA generation 4.5µM
Cc1ccc(S(=O)(=O)N2CCCC(C)C2)cc1 (stereo unspecified)	TDP-43 yeast inh inconclusive
Fc1cc(Br)ccc1NC(=S)Nc1ccccc1	TDP-43 yeast inh inconclusive (no result: FUS yeast rescue)
Nc1ccc(CNC(=O)OCC2c3ccccc3-c3ccccc32)cc1	FUS yeast rescue inconclusive, TDP-43 yeast inh 14.1µM (no result: BCR signal inh)
O=C(COc1ccccc1)Nc1nnc(-c2ccc3c(c2)CCCC3)o1	uPA generation inconclusive, Abeta yeast res inconclusive, TDP-43 yeast inh 11.2µM, aSyn rescue 10µM
O=C1C=C(c2ccc(F)cc2OCc2ccccc2)C[C@@H](c2ccc(F)cc2)C1	none
Cc1cc(C)c2cc(C#N)c(SCC(=O)Nc3cc(C)on3)nc2c1	none
O=C(OCn1nnc2ccccc2c1=O)c1ccc2ncsc2c1	TDP-43 yeast inh 11µM, aSyn rescue inconclusive
CN(C)C(=O)CSc1nnc2sc3ccccc3n12	none
O=C(COc1ccccc1[N+](=O)[O-])NCC1(N2CCCCC2)CCCCC1	none
Cc1onc(C(=O)Nc2ccccc2C(F)(F)F)c1[N+](=O)[O-]	none
Cc1ccn2c(C=O)c(-c3ccc(F)cc3)c(C=O)c2c1	uPA generation inconclusive, TDP-43 yeast inh 20µM
C=CCn1c2ccccc2c(=O)c2cc(C#CC3(O)CCCCC3)ccc21	uPA generation inconclusive, BCR signal inh inconclusive
C[C@@]12C(=O)Nc3ccc(F)cc3C(=O)N1[C@H]1c3cc(Cl)ccc3OC[C@@H]1[C@@H]2c1ccccc1	uPA generation inconclusive, BCR signal inh inconclusive, TDP-43 yeast inh 17.8µM
CCOc1ccc2nc(N(Cc3cccnc3)C(=O)C3CCCCC3)sc2c1	TDP-43 yeast inh inconclusive (no result: uPA generation, aSyn rescue)
